Screening data as filed in PubChem BioAssay.
IMPase cell inh = IMPase inhibition in cells; P97697; inhibition (IP1 accumulation), % at 46.1 µM; 120,000 tested, under 10 active; CHO-M1 cells, IP1 accumulation, HTRF TR-FRET ratio; AID 901; active = well fitted curve in the direction sought with a large enough effect in the signal ratio, not every such curve was filed as active; inconclusive = small, poorly fitted or top-dose-only effect, or a change in a side signal; inactive = no such curve, though single readings can be large or run the other way; the % refers to the signal ratio;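 note: cells stimulated with carbachol in lithium chloride buffer; plate controls were DMSO basal wells for no effect and reference inhibitor wells for full effect; higher means more IMPase inhibition seen as more IP1 and lower FRET ratio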
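In this qHTS, compounds (final up to 46 uM) act on CHO-M1 cells that are then activated through the M1 receptor with carbachol, in pH 7.4 buffer containing 50 mM LiCl, for 30 min. IP1 accumulation is quantified by the IP-One immunoassay.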
HPGD inh = blocks human HPGD enzyme activity; P15428; purified HPGD, NADH fluorescence kinetic, PGE2 substrate; Potency, µM, for inactives: at the top dose activity change, negative = inhibition, actives largely listed as inhibitors; hit rate 4.3% among 150,000; note: potency is the fitted concentration of half-maximal effect
Target sequence (P15428 whole entry, looked up): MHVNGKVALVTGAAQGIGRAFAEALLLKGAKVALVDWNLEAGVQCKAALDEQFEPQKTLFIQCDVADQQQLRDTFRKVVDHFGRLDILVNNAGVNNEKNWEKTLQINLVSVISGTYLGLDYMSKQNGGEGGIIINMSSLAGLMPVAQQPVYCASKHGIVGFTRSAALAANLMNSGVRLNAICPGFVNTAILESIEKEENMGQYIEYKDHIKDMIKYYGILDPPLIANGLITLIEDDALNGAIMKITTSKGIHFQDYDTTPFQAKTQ
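NADH formation kinetics: reaction with 30 uM PGE2 and 1 mM NAD+ (final), 20 nM enzyme, Tris-HCl pH 8 with Tween 20, after 15 min compound preincubation at room temperature. Fluorescence change, last versus first of five reads.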
PNC assembly inh = blocks assembly of the perinucleolar compartment; hit rate 3.1% among 140,000; AID 2417; PC3M PTB-GFP, PNC prevalence imaging, 16 h; hits give low values; activity change (PNC), negative = inhibition, % at 10 µM;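 active = readout at or below -70, meaning at least 70% loss of cells showing the perinucleolar compartment, a nuclear body marking cancer cells; inconclusive = readout between -30 and a set limit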;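 note: plate controls were DMSO wells for no effect and camptothecin positive control wells for full effect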
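Compounds are pinned in duplicate onto adhered PC3M cells stably expressing GFP-tagged PTB and incubated 16 h at 37 C. Cells are then fixed, nuclei stained with Hoechst, and PNC-positive cells counted.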
IMPase Li inh = cell-permeable IMPase inhibitors with lithium potentiation. CHO-M1 cells, IP1 TR-FRET (IP-One), carbachol + lithium. Potency, µM (series often up to 59.4 µM), without a hit: top-dose activity, negative = IMPase inhibition, most hits filed as inhibitors. hit rate 0.35% among 210,000; active = well fitted curve in the direction sought with a large enough effect; inconclusive = small, poorly fitted or top-dose-only effect, or another doubt; inactive = no such curve, though single readings can be large; an effect the other way counts as inactive or inconclusive;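 note: IP1 builds up when IMPase is blocked and the TR-FRET signal falls; potency is the fitted concentration of half-maximal effect; plate controls were basal vehicle for no effect and high inhibitor control for full effect; nearly all actives have a fitted effect of over 50% in size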
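Test compounds were applied to CHO-M1 cells previously cultured for 16–30 h at 2000 per well. A small lithium amount accompanied them; after 30 min at 37C, IP1 was quantified by TR-FRET.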
ALDH1A1 block = inhibitors of human aldehyde dehydrogenase 1A1; Potency, µM (doses to about 75.3 µM), without a hit: at the highest dose activity, negative = inhibition, actives largely listed as inhibitors; Purified ALDH1A1, NADH fluorescence, propionaldehyde substrate; hit rate 7.3% among 220,000; AID 1030;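 note: potency is the fitted concentration of half-maximal effect; plate controls were no enzyme wells and a reference inhibitor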
Target sequence (P00352 whole entry, looked up): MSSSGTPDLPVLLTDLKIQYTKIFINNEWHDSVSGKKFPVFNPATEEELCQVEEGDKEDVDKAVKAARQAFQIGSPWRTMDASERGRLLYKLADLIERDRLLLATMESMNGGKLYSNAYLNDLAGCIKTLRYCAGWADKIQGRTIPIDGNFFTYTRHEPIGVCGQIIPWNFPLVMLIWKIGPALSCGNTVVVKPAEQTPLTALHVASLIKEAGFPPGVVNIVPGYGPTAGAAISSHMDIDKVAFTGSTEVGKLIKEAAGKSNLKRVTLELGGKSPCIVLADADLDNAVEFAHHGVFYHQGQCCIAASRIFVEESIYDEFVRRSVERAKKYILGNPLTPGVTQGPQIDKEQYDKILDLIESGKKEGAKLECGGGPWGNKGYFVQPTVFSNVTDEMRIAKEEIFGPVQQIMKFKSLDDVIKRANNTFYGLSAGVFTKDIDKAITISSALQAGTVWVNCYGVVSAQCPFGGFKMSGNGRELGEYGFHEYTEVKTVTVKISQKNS
ALOX12 inhib = 12-hLO (ALOX12) enzyme inhibition; P18054; purified 12-hLO, xylenol orange hydroperoxide absorbance; Potency, µM (doses to about 57.1 µM), for inactives: top-dose activity change, negative = inhibition, actives largely listed as inhibitors; hit rate 0.12% among 150,000; active = well fitted curve in the direction sought with a large enough effect; inconclusive = small, poorly fitted or top-dose-only effect, or another doubt; inactive = no such curve, though single readings can be large; an effect the other way counts as inactive or inconclusive; note: potency is the fitted concentration of half-maximal effect; nearly all actives have a fitted effect of over 55% in size
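Xylenol orange chromogenic assay: hydroperoxide from 12hLO oxidises Fe(II), giving red-shifted Fe(III)-XO absorbance. Conditions: 150 nM enzyme, 40 uM arachidonic acid, 25 mM Hepes pH 7.0, 0.01% Triton X-100, 30 min, room temperature.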
* hit, by the source's call; ? = inconclusive; . = no result shown; [ ] = remark or other dose. Only some compounds are listed: those with a hit (about 11% of all), similar ones and a draw of the others. Unless noted, calls come from the whole dose curve; as a rule, active = well fitted inhibition curve with a large enough effect (not every such curve was filed as active); inconclusive = small, poorly fitted or top-dose-only effect, or another doubt; inactive = no such curve, though single readings can be large or run the other way. Unless noted, % is set by controls: 0 for no effect and ±100 for the full control effect.

SMILES	IMPase cell inh	HPGD inh	PNC assembly inh	IMPase Li inh	ALDH1A1 block	ALOX12 inhib
Cc1nnc(NC(=O)CSc2n[nH]c(-c3ccccc3)n2)s1	.	.	.	-6.5%	?	.
BrC(=C\c1ccccc1)/C=N/Nc1nc(N2CCOCC2)nc(N2CCOCC2)n1	.	15.8µM*	67.1	8.9%	-0.1%	-2.1%
O=C(Nc1ccc2oc(=O)ccc2c1)c1ccc(-c2cccc([N+](=O)[O-])c2)o1	.	.	.	.	7.94µM*	.
CC(=O)Oc1ccc(N2C(=O)CCC2=O)cc1	-8.5	-9.7%	7.7	8.8%[38.3 µM]	-4.3%	3.3%
O=C(CN1CCN(C(=O)c2c(F)cccc2F)CC1)Nc1ccccc1F	-6.6	-1.7%	?	18.5%[38.3 µM]	25.1µM*	6.0%
Clc1ccc(Cl)c(Cl)c1Cl	.	-8.2%	.	-28.5%	1.4%	-4.4%
O=C(NCCCN1CCOCC1)c1ccc(Br)cc1	9.4	-9.8%	-27.4	-6.2%[38.3 µM]	0.0%	4.7%
O=C(Cn1cnc2ccccc2c1=O)Nc1cccc(-c2nnc3n2CCCCC3)c1	0.9	-12.0%	?	50.9%[38.3 µM]	-5.4%	1.6%
COCc1[nH]nc2c1C(c1ccc(OC)cc1)C(C#N)=C(N)O2 (stereo not given)	-8.3	-10.0%	?	10.1%[38.3 µM]	-8.7%	-5.4%
Cc1sc(NC(=O)/C=C/C(=O)O)c(C(N)=O)c1-c1ccc(C(C)(C)C)cc1	.	25.1µM*	-12.6	6.7%	12.6µM*	-2.6%
C=CCOC(=O)C1=C(C)Nc2nnnn2C1c1cc(OC)ccc1OC (stereo not given)	5.1	1.8%	41.8	25.6%[38.3 µM]	4.47µM*	-7.5%
Nc1nc(SCc2ccccc2[N+](=O)[O-])c2[nH]cnc2n1	.	-2.4%	.	-1.9%	6.8%[13.5 µM]	0.7%[11.4 µM]
Oc1cc(O)c2c(c1)O[C@@H](c1ccc(O)c(O)c1)[C@H](O[C@@]1(c3cc(O)c(O)c(O)c3)Oc3cc(O)cc(O)c3[C@H](O)[C@@H]1O)C2	.	-13.6%	.	-3.7%	8.6%[13.5 µM]	?
CC(=O)c1ccc(NC(=O)COC(=O)c2ccccc2Sc2ccccc2C#N)cc1	?	?	-6.7	?	6.5%	0.6%
COc1ccc(NC(=O)CCCN2C(=O)/C(=C\c3ccco3)SC2=S)cc1	33.0	-19.2%	-21.3	32.4%	25.1µM*	-4.6%
COc1cccc(OCC(=O)Nc2ccccc2NC(C)=O)c1	5.7	-5.4%	-5.9	-4.7%[38.3 µM]	?	4.3%
COc1cccc(CNc2ncn[nH]2)c1OCc1ccc(F)cc1	.	.	.	6.7%	28.2µM*	.
O=C(c1ccco1)[C@@H]1[C@@H]2C(=O)N(c3ccccc3)C(=O)[C@@H]2C2c3ccccc3C=CN21 (stereo not given in full)	7.1	?	30.8	10.4%[38.3 µM]	2.24µM*	-9.6%
O=C(CN1C(=O)c2ccccc2C1=O)[C@@H](O)CN1C(=O)c2ccccc2C1=O	.	1.6%	.	8.1%	?	0.7%[11.4 µM]
Cc1cc(-c2n[nH]c(=S)n2/N=C/c2cccs2)n[nH]1	.	?	17.0	1.4%	-5.7%	1.9%
COc1cccc(C2c3[nH]c4ccccc4c3CCN2Cc2cccn2-c2ncccn2)c1 (stereo not given)	.	.	.	6.1%	-1.0%	.
O=[N+]([O-])c1ccccc1CNc1ccc(F)c(Cl)c1	.	-5.4%	60.3	2.3%	?	-4.9%
CCOC(=O)c1sc(/N=C/c2c(C)[nH]n(-c3ccccc3)c2=O)c(C#N)c1C	-3.4	-19.4%	-112.1*	8.2%[38.3 µM]	-4.1%	-6.0%
O=NN(Cc1ccc(Cl)cc1)[C@@H](C(=O)O)c1ccccc1	.	-8.7%	.	-10.8%	0.2%[13.5 µM]	0.9%[11.4 µM]
CCc1c(C)sc(NC(=O)c2ccco2)c1C(=O)N1CCOCC1	8.3	?	9.5	30.6%[38.3 µM]	22.4µM*	1.6%
SMILES	IMPase cell inh	HPGD inh	PNC assembly inh	IMPase Li inh	ALDH1A1 block	ALOX12 inhib
CCCN=Cc1c(CCC)[nH]n(-c2nc3ccccc3s2)c1=O	9.6	-23.2%	-11.9	-0.8%[38.3 µM]	14.1µM*	12.9%
CN(C)c1ncc2nc(-c3ccccc3)c(=O)n(C3CC3)c2n1	.	?	.	-2.3%	?	-5.2%
COCCn1c(=N)c(C(=O)NCC2CCCO2)cc2c(=O)n3ccccc3nc21 (stereo not given)	-8.1	.	.	.	.	.
COC(=O)C1=NN(N=O)C2(CC(=O)N(c3cc(C)cc(C)c3)C2=O)C1 (stereo not given)	2.1	31.6µM*	?	27.6%[38.3 µM]	8.91µM*	-10.6%
O=C(COc1ccc(Cl)cc1Cl)Nc1ccc2nc3n(c(=O)c2c1)CCCC3	11.0	10µM*	-11.4	7.4%[38.3 µM]	?	-8.8%
COCCn1c(SCC(=O)N2CCCc3ccccc32)nc2ccccc2c1=O	6.4	-6.9%	3.2	2.9%[38.3 µM]	25.1µM*	-6.2%
Cc1onc(C(=O)Nc2sc3c(c2C#N)CCCC3)c1[N+](=O)[O-]	.	.	.	1.4%	7.08µM*	.
COc1ccc(S(=O)(=O)NCC2CCCN(C(=O)c3cccnc3)C2)cc1 (stereo not given)	.	.	.	-0.4%	?	.
COC(=O)C[C@H]1c2ccccc2C2=C(C[C@@H](C)[C@H]3C(=O)N(c4ccccc4)C(=O)[C@@H]23)N1C(=O)OC	.	-3.7%	.	22.6%	?	3.4%[11.4 µM]
CC1=NOC(=O)/C1=C\c1ccc(-c2ccc(Cl)cc2Cl)o1	-6.5	1.78µM*	67.2	17.9%[38.3 µM]	10µM*	-29.4%
COc1cc2cc(Br)cc(Br)c2nc1C	?	-15.4%	-16.8	12.6µM*	?	5.4%
O=[N+]([O-])/C=C\c1cc2ccccc2[nH]1	.	-4.9%	.	4.2%	-12.6%[13.5 µM]	-5.2%[11.4 µM]
COC(=O)CNC(=O)[C@@]1(C)C=C[C@@H](Cc2ccccc2)N1C(=O)OC	.	-14.0%	.	4.7%	?	0.0%
COc1cccc(C2CC(=O)N3CN(c4ccccc4F)CSC3=C2C#N)c1 (stereo not given)	-3.9	?	-28.5	-7.2%[38.3 µM]	25.1µM*	-18.3%
CCN(CC)S(=O)(=O)c1cccc(-c2nnc(-c3ccc(C)cc3)o2)c1	-4.2	-23.2%	?	31.9%[38.3 µM]	11.2µM*	2.4%
CCN1CCCC1Cn1c(-c2ccccc2)nc2c(N(CCOC)CCOC)nc(C)nc21 (stereo not given)	.	-24.5%	.	13.7%	?	0.4%
CC(C)(C)NC(=O)NC(=O)CN1CCN(c2ccc(O)cc2)CC1	.	.	.	10.1%	22.4µM*	.
COCCNC(=O)/C(C#N)=C/c1cccc(NC(=O)c2ccccc2Cl)c1	10.3	?	23.9	7.1%	15.8µM*	0.8%
COc1ccc(OC)c(C2CC(=O)NC(SC)=C2C#N)c1 (stereo not given)	-3.9	-16.5%	16.7	6.8%[38.3 µM]	-6.2%	4.7%
CCOCCCNC(=O)CNC(=S)N(Cc1ccccc1F)C1CCCCC1	-3.0	-12.2%	-29.2	1.3%[38.3 µM]	14.1µM*	-7.6%
O=c1/c(=C\c2cc([N+](=O)[O-])cc([N+](=O)[O-])c2O)sc2nc3ccccc3n12	.	.	.	1.6%	7.94µM*	.
